Reference: PubChem BioAssay (Tox21)
Unmarked numbers belong to inactive results. Records with an inconclusive call do not appear. Where a call stands in place of a potency, no number is given. Active and inactive are the calls of the source. Unless noted, the call rests on the fitted dose curve; in most records, active means well fitted curve in the direction sought with a large enough effect in the repeat runs; inconclusive means weak or mixed curves; inactive means no such curve, though single readings can be large; an effect the other way counts as inactive or inconclusive.

Key:
[1] = qHTS assay to identify small molecule agonists of the hypoxia (HIF-1) signaling pathway - cell viability counter screen (AID 1224844; calls by dose curve; further: nearly all actives have a fitted effect of over 50% in size)
Procedure, shortened: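 HRE-bla ME-180 cells in medium with 0.5% dialyzed FBS were preincubated 5 hrs at 37C, exposed to compounds for 17 hrs, then viability was read as CellTiter-Glo luminescence after 30 min at room temperature, in the reporter wells.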

[2] = qHTS assay to identify small molecule agonists of the hypoxia (HIF-1) signaling pathway (AID 1224846; active means well fitted activation curve with a large enough effect in the signal ratio in the repeat runs, not every such curve was filed as active; the % refers to the signal ratio)
Procedure, shortened: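 HRE-bla ME-180 cells (beta-lactamase reporter under hypoxia response element) were plated at 2,000 cells/well in medium with 0.5% dialyzed FBS, rested 5 hrs, then given compounds in DMSO for 17 hrs at 37C, 5% CO2. Reporter induction was read with CCF4-AM FRET substrate.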

[3] = qHTS assay to identify small molecule agonists of H2AX - cell viability counter screen (AID 1224847; calls by dose curve;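 further: wild-type CHO-K1 cells; top concentration of the series differs between compounds; nearly all actives have a fitted effect of over 30% in size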)
Procedure, shortened: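 For this counter screen, overnight-attached CHO-K1 cells received test compounds (15 concentrations, 0.76% DMSO final); 3 hr later at 37C, CellTiter-Glo reagent was added and luminescence recorded after 30 min at room temperature.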

[4] = qHTS RealTime-Glo MT Cell Viability Assay in HepG2 cells - 24 hour (AID 1224867); further: nearly all actives have a fitted effect of over 50% in size
Procedure, shortened: (§1)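 Tox21 10K library screened in qHTS format on HepG2 cells carrying RealTime-Glo reagents. Compounds were added after a 5 h preincubation, and the luminescent signal from continuous culture was measured repeatedly during 40 h treatment.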

[5] = qHTS RealTime-Glo MT Cell Viability Assay in HEK293 cells - 32 hour (AID 1224868); further: nearly all actives have a fitted effect of over 50% in size; further: potency means the concentration at half of the fitted maximal effect
Procedure, shortened: (§2)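 Luminescence generated by NanoLuc from substrate produced by living HEK293 cells served as the viability signal. Each value reflects the reading at its stated time point during continuous 40 h compound exposure at 37 C.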

[6] = A CellTox Green Cytotoxicity Assay to monitor cytotoxicity in HEK293 cells - 0 hour (AID 1224869); further: nearly all actives have a fitted effect of over 50% in size
Procedure, shortened: (§3)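 HEK293 cells premixed with CellTox Green dye were seeded at 600 cells/well and left 5 h at 37 C/5% CO2 before pin transfer of 23 nL compound in DMSO. Fluorescence from dye bound to dead-cell DNA was read during 40 h treatment.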

[7] = qHTS RealTime-Glo MT Cell Viability Assay in HepG2 cells - 40 hour (AID 1224870); further: nearly all actives have a fitted effect of over 50% in size
Procedure, shortened: (§4)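 HepG2 cells mixed with RealTime-Glo MT reagents (NanoLuc plus cell-permeant prosubstrate) were seeded at 600 cells/well, incubated 5 h at 37 C/5% CO2, then pinned with compounds in DMSO; nonlytic luminescence tracked viability during 40 h treatment.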

[8] = A CellTox Green Cytotoxicity Assay to monitor cytotoxicity in HEK293 cells - 40 hour (AID 1224871); further: nearly all actives have a fitted effect of over 45% in size
Procedure, shortened: as §3

[9] = qHTS RealTime-Glo MT Cell Viability Assay in HEK293 cells - 16 hour (AID 1224872)
Procedure, shortened: as §2

[10] = qHTS RealTime-Glo MT Cell Viability Assay in HepG2 cells - 8 hour (AID 1224873); further: nearly all actives have a fitted effect of over 55% in size
Procedure, shortened: as §4

[11] = qHTS RealTime-Glo MT Cell Viability Assay in HEK293 cells - 40 hour (AID 1224874); details: RealTime-Glo luminescence; max response: active compounds read low; further: nearly all actives have a fitted effect of over 50% in size; further: potency means the concentration at half of the fitted maximal effect
Procedure, shortened: (§5)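 HEK293 cells mixed with RealTime-Glo reagents (NanoLuc plus cell-permeant prosubstrate) at 600 cells/well, preincubated 5 h at 37 C/5% CO2, then given 23 nL compound in DMSO. Nonlytic luminescence from viable cells was read at 0, 8, 16, 24, 32 and 40 h.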

[12] = A CellTox Green Cytotoxicity Assay to monitor cytotoxicity in HEK293 cells - 24 hour (AID 1224875); further: series mostly up to about 77 µM; nearly all actives have a fitted effect of over 45% in size
Procedure, shortened: as §3

[13] = A CellTox Green Cytotoxicity Assay to monitor cytotoxicity in HepG2 cells - 16 hour (AID 1224876); further: nearly all actives have a fitted effect of over 45% in size
Procedure, shortened: (§6)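 HepG2 cells were seeded together with the CellTox Green dye at 600 cells/well, left 5 h at 37 C/5% CO2, then given compounds in DMSO. Fluorescence from dye bound to dead-cell DNA was read repeatedly over 40 h of treatment at 37 C.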

[14] = qHTS RealTime-Glo MT Cell Viability Assay in HepG2 cells - 32 hour (AID 1224877); further: nearly all actives have a fitted effect of over 55% in size
Procedure, shortened: as §1

[15] = A CellTox Green Cytotoxicity Assay to monitor cytotoxicity in HepG2 cells - 24 hour (AID 1224878); further: nearly all actives have a fitted effect of over 45% in size
Procedure, shortened: as §6

[16] = A CellTox Green Cytotoxicity Assay to monitor cytotoxicity in HepG2 cells - 40 hour (AID 1224879); further: nearly all actives have a fitted effect of over 40% in size; further: potency means the concentration at half of the fitted maximal effect
Procedure, shortened: as §6

[17] = qHTS RealTime-Glo MT Cell Viability Assay in HEK293 cells - 0 hour (AID 1224880)
Procedure, shortened: as §5

[18] = qHTS assay to identify small molecule antagonists of the estrogen related receptor (ERR) signaling pathway from Tox21 library (AID 1224848); further: nearly all actives have a fitted effect of over 50% in size
Procedure, shortened: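 Cells: ERR line, 2,000/well; 6 h preincubation 37 C/5% CO2. Cpd in DMSO via pin tool; 18 h, 37 C. ONE-Glo, 30 min RT, luminescence.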

Structure (SMILES) | Potency [1] | outcome [2] | outcome [3] | outcome [4] | Potency [5] | outcome [6] | Potency [7] | Potency [8] | Potency [9] | outcome [10] | max response [11] [%] | outcome [12] | outcome [13] | Potency [14] | outcome [15] | Potency [16] | Potency [17] | Potency [18] | Potency [11]
CCOC(=O)C(=O)CCCCCCl | inactive | inactive | inactive | inactive | inactive | inactive | inactive | inactive | inactive | inactive | 4.01 | inactive | inactive | inactive | inactive | inactive | inactive | – | –
CC1=NS(=O)(=O)c2cc(Cl)ccc2N1 | inactive | – | inactive | inactive | inactive | inactive | inactive | inactive | inactive | inactive | 2.07 | inactive | inactive | inactive | inactive | inactive | – | – | –
N[C@H](C(=O)O)[C@@H](O)c1ccc(O)c(O)c1 | inactive | inactive | inactive | inactive | inactive | inactive | inactive | inactive | inactive | inactive | 0.604 | inactive | inactive | inactive | inactive | inactive | inactive | – | –
Cc1c(N)c(=O)n(-c2ccccc2)n1C | inactive | – | inactive | inactive | inactive | inactive | inactive | inactive | inactive | – | -5.41 | inactive | – | inactive | – | – | inactive | – | –
NC(=O)Cc1cccc2ccccc12 | inactive | inactive | inactive | inactive | inactive | inactive | inactive | inactive | – | inactive | 2.56 | inactive | inactive | inactive | inactive | inactive | inactive | – | –
CC1CCC(CO)CC1 (stereo not given) | inactive | inactive | inactive | inactive | inactive | inactive | inactive | inactive | inactive | inactive | 9.47 | inactive | inactive | inactive | inactive | inactive | inactive | – | –
COc1ccnc(CS(=O)c2nc3cc(OC(F)F)ccc3[nH]2)c1OC (stereo not given) | inactive | inactive | inactive | inactive | – | inactive | inactive | inactive | inactive | inactive | – | inactive | – | inactive | inactive | – | inactive | – | –
CNCC(O)c1ccc(O)c(O)c1 (stereo not given) | inactive | – | inactive | – | inactive | inactive | inactive | inactive | inactive | – | 0.68 | inactive | – | inactive | inactive | inactive | inactive | inactive | –
CC(=O)O[C@@]12CO[C@@H]1C[C@H](O)[C@@]1(C)C(=O)[C@H](O)C3=C(C)[C@@H](OC(=O)[C@H](O)[C@@H](NC(=O)OC(C)(C)C)c4ccccc4)C[C@@](O)([C@@H](OC(=O)c4ccccc4)[C@H]21)C3(C)C | inactive | – | inactive | inactive | 47.7 nM (active) | inactive | inactive | inactive | – | inactive | – | inactive | inactive | inactive | – | 6 nM (active) | inactive | – | 33.8 nM (active)
